Laboratory results reported in PubChem BioAssay (NCI).
About 83,000 compounds went through this panel and 20% of them were active in at least one assay; those are over-represented in the sample as a whole.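 96-well plates, one dose, 48 hours. Percent growth reported; active if below 10.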 Active and inactive are the calls of the source.

tested on: RPMI-8226 leukemia; test: NCI-60 one-dose screen, 48 h (100 = growth as untreated, 0 = no growth, -100 = all killed); details: 10 µM unless noted
Experimental: Growth inhibition of the RPMI-8226 human tumor cell line is measured as a screen for anti-cancer activity. Cells are grown in 96 well plates and exposed to the test compound for 48 hours. Compounds are tested at a single concentration, which is 10^-5 M for most compounds. The reported endpoint is percent growth (GI% or GIPRCNT), where numbers from 0 - 100% represent growth inhibition, and numbers from -100% - 0 represent cell death. For example, a value of 40 represents 60% growth inhibition. A value of 0 means no net growth occurred over the course of the experiment. A value of -40 indicates 40% of cells at the beginning of the experiment died by the end of the experiment. A value of -100 means all cells are dead at the end of the experiment.
NCI-60 Human Tumor Cell Lines Screen was performed using the standard one-dose NCI protocol, which is described in more detail at https://dtp.cancer.gov/discovery_development/nci-60/default.htm.
Compounds with GIPRCNT values below 10 were considered active. Activity score was based on GIPRCNT using the following formula: […]
Score is 0 for GIPRCNT values of 100 or above, 50 for GIPRCNT values of 0, and 100 for GIPRCNT values of -100.

SMILES	growth
CCOC(=O)c1ccc(NC(=O)CCCN(CC)CC)cc1	97.8% (inactive)
O=C(Nc1ccc(N2CCCCC2)c(Cl)c1)c1ccc(Br)o1	55.7% (inactive)
CC(C)n1nc(C#Cc2cccc3cc(-c4cccc(C(F)(F)F)c4)ncc23)c2c(N)ncnc21	57.1% (inactive)
C=C1C(=O)O[C@H]2[C@H]1CC/C(C(=O)NCCCCCCCCNC(=O)/C1=C/CC[C@@]3(C)O[C@H]3[C@H]3OC(=O)C(=C)[C@@H]3CC1)=C\CC[C@@]1(C)O[C@@H]21	33.6% (inactive)
O=C1CSC(c2ccccc2)N1c1ccccc1 (stereo not given)	100% (inactive)
c1ccc2[nH]c(SSc3nc4ncncc4[nH]3)nc2c1	14.6% (inactive)
CCN(CC)CCCNC(=O)c1ccc(N)cc1O	94.7% (inactive)
NC(N)=N/N=C(/c1ccccc1)c1ccc(N)cc1	150% (inactive)
CCOC(=O)C(=CNc1ccccc1[N+](=O)[O-])C(=O)OCC	92.6% (inactive)
CCCCNCC(=O)Nc1ccc(C(=O)OCC)cc1	94% (inactive)
Cc1cc(N2CCCCC2)nc(N(CCNc2ccnc3cc(Cl)ccc23)Cc2ccccn2)n1	-14.7% (active)
C[C@@H]1C(=O)N(C[C@@H](Cc2ccccc2)NC(=O)OCc2ccccc2)[C@]1(Cc1ccccc1)C(=O)OCc1ccccc1	19.6% (inactive)
O=c1[nH]c(=O)n(C2CC(O)C(CO)O2)cc1CO (stereo not given)	98.9% (inactive)
CN(C)c1ccc2cc(-c3ccc(Cl)c(Cl)c3)c(N)nc2c1	13.3% (inactive)
Cc1nc(-c2ccccc2)cc2c(O)c(C(=O)N/N=C/c3ccc(N(C)C)cc3)[nH]c(=O)c12	-11.6% (active)
Cc1cc(C(c2ccccc2)c2ccccc2)ccc1NS(=O)(=O)c1ccccc1	71% (inactive)
C=C(CNCCc1ccc(O)cc1)[C@@H]1CC[C@]2(COC3CCCCO3)CC[C@]3(C)[C@H](CC[C@@H]4[C@@]5(C)CCC(N)C(C)(C)[C@@H]5CC[C@]43C)[C@@H]12 (stereo not given in full)	-64.9% (active)
CC1=NN(c2cccc(Cl)c2)C(=O)/C1=C\c1cn(CC(O)CN2CCCCC2)c2ccccc12 (stereo not given)	34.8% (inactive)
CCCCOC(=O)c1ccc(NC(=O)C(C)N2CCOCC2)cc1 (stereo not given)	88.1% (inactive)
CNCCNc1nc2ccccc2c2c(=O)c3cc(F)ccc3oc12	47.8% (inactive)

SMILES	growth
CC(C)n1nc(C#Cc2cccc(NC(=O)c3cccc(C(F)(F)F)c3)c2)c2c(N)ncnc21	-11.8% (active)
CN1CCN(C(=O)[C@@]2(C)CC[C@]3(C)CC[C@]4(C)C(=CC[C@@H]5[C@@]6(C)C/C(=C/c7ccncc7)C(=O)C(C)(C)[C@@H]6CC[C@]54C)[C@@H]3C2)CC1	12.8% (inactive)
O=C(CCl)N1c2cccc3cccc(c23)N(C(=O)CCl)C1c1cn(-c2ccccc2)nc1-c1cccc([N+](=O)[O-])c1	-6.92% (active)
Cc1cnc(Nc2ccc(OCCN3CCCC3)cc2)nc1NCc1ccco1	50.7% (inactive)
CC(=O)Nc1nccs1	102% (inactive)
Nc1ccn(C2OC(F)(CO)C(O)C2F)c(=O)n1 (stereo not given)	106% (inactive)
O=C(Nc1ccccc1)c1sc(-c2cccc(C(F)(F)F)c2)cc1O	35.5% (inactive)
C=CCN1C(=O)[C@]2(SC1=S)[C@H](c1cccc(Cl)c1)CN(C)[C@]21C(=O)NC2C=CC(Cl)=C[C@H]21 (stereo not given in full)	-5.81% (active)
COc1cc2nc(Nc3ccc(F)cc3)nc(N)c2cc1OC	76.8% (inactive)
OC(CBr)c1ccnc2ccccc12 (stereo not given)	87.4% (inactive)
O=C(/C=C/C12c3ccccc3C(c3ccccc31)C1C(=O)N(c3ccccc3)C(=O)C12)c1ccccc1 (stereo not given)	1% (active)
COc1cc2oc(-c3cccc(C(=O)Nc4ccc(C)cc4)c3)cc(=O)c2c(OC)c1OC	-7.08% (active)
Clc1ccc(-c2nnc(Cn3ccnc3)o2)cc1	112% (inactive)
Cc1cccc(-c2cc(O)c(C(=O)N3CCOCC3)s2)c1	41.7% (inactive)
COc1ccc(Oc2nc(Nc3ccc(N4CCOCC4)nc3)ncc2NC(=O)c2cc(OC)cc(OC)c2)cc1	49% (inactive)
NC(=O)c1c(NC(=O)c2ccccn2)sc2c1CCC(=O)C2	1.88% (active)
O=C1NCC(=O)N(Cc2ccco2)[C@H]1Cc1ccccc1	104% (inactive)
COc1ccc(-n2nnc(C(=O)NCCc3c[nH]c4ccc(F)cc34)c2C)cc1	93.3% (inactive)
C=C1c2c(C)nn(-c3ccc(O)cc3)c2N(C)C23C[C@@H]1C1(C)c4c(C)nn(-c5ccc(O)cc5)c4N(C)C(C)(C[C@H]12)C3 (stereo not given in full)	-1.11% (active)
CCOc1ccc(-c2nc3ccc(-c4nc5ccc(N6CCN(C)CC6)cc5[nH]4)cc3[nH]2)cc1OCC	45.8% (inactive)
